Laboratory results reported in PubChem BioAssay (EPA / NIEHS).
Records with an inconclusive call do not appear. Active and inactive are the calls of the source. The calls were made as follows, unless noted: active = hit-call score of the fitted dose curve at least 0.9, where 1 is the maximum; inactive = score below 0.9.

Key:
[1] = CCTE_Mundy_HCI_Cortical_Synap_Neur_Matur_NeuriteSpotCountPerNeuriteLength: CCTE's Synaptogenesis and Neurite Maturation Assay in rat cortical cells for Neurite Spot Count per Neurite Length, Mundy Lab (AID 2284210)
How it was run: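 Rat primary cortical cultures, AraC added at DIV 5 to suppress glia; chemical exposure from DIV 7 to DIV 12. Fixed cells stained for MAP2 and synaptophysin plus Hoechst; synaptophysin puncta per neurite length quantified by high-content imaging, relative to DMSO.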

[2] = CCTE_Mundy_HCI_Cortical_Synap_Neur_Matur_BPCount: CCTE's Synaptogenesis and Neurite Maturation Assay in rat cortical cells for Branch Point Count, Mundy Lab (AID 2284211)
How it was run: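 Branch point number is quantified by automated imaging of fluorescently labelled neurites and synapses in rat primary cortical neurons exposed from DIV 7 to DIV 12. Activity is analysed relative to DMSO negative control.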

[3] = CCTE_Mundy_HCI_Cortical_NOG_NeuriteCount: CCTE's Neurite Outgrowth Assay in rat cortical cells for Neurite Count, Mundy Lab (AID 2284212);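 also: cells fixed about two days after chemical exposure began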
How it was run: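 Neurite number per cell from high-content imaging of betaIII-tubulin immunostaining, with Hoechst nuclear counterstain.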

[4] = CCTE_Mundy_HCI_Cortical_NOG_NeuriteLength: CCTE's Neurite Outgrowth Assay in rat cortical cells for Neurite Length, Mundy Lab (AID 2284213)
How it was run: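 Neurite length was read by high-content imaging of βIII-tubulin-labelled neurites in rat primary cortical cultures. Activity was fitted relative to DMSO.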

[5] = CCTE_Mundy_HCI_Cortical_Synap_Neur_Matur_NeuriteLength: CCTE's Synaptogenesis and Neurite Maturation Assay in rat cortical cells for Neurite Length, Mundy Lab (AID 2284214)
How it was run: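 Rat primary cortical cells were plated, treated with AraC at DIV 5 to arrest glial growth, then chemical-dosed with media change at DIV 7 through DIV 12. Fixed cells stained for MAP2, synaptophysin and Hoechst; neurite length quantified by high-content imaging.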

[6] = CCTE_Mundy_HCI_Cortical_Synap_Neur_Matur_NeuriteSpotCountPerNeuron: CCTE's Synaptogenesis and Neurite Maturation Assay in rat cortical cells for Neurite Spot Count per Neuron Count, Mundy Lab (AID 2284215)
How it was run: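 Developing rat cortical neurons, with glia suppressed by AraC, are exposed to chemicals from DIV 7 to DIV 12. Automated fluorescence imaging of MAP2-labelled neurites and synaptophysin puncta yields a count per neuron, normalised against DMSO wells.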

[7] = CCTE_Mundy_HCI_Cortical_Synap_Neur_Matur_SynapseCount: CCTE's Synaptogenesis and Neurite Maturation Assay in rat cortical cells for Synapse Count, Mundy Lab (AID 2284218)
How it was run: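 Rat primary cortical cells in 96-well plates received AraC at DIV 5 and were dosed with chemicals at DIV 7 with media change, through DIV 12 (288.33 h). Synapses per neuron counted by high-content imaging of MAP2/synaptophysin/Hoechst staining, versus DMSO baseline.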

[8] = CCTE_Mundy_HCI_hN2_NOG_NeuriteCount: CCTE's Neurite Outgrowth Assay in human hN2 cells for Neurite Count, Mundy Lab (AID 2284219; active = hit-call score of the fitted dose curve at least 0.9, where 1 is the maximum)
How it was run: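 In this morphology assay, hNP1-derived neurons received test chemical 2 h post-plating and were fixed two days later in warm paraformaldehyde/sucrose containing Hoechst 33342. Neurites, labelled by rabbit anti-βIII-tubulin (1:800) and Alexa Fluor-488 (1:500), were counted automatically.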

[9] = CCTE_Mundy_HCI_hN2_NOG_NeuriteLength: CCTE's Neurite Outgrowth Assay in human hN2 cells for Neurite Length, Mundy Lab (AID 2284220; active = hit-call score of the fitted dose curve at least 0.9, where 1 is the maximum)
How it was run: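 Read-out is neurite length from high-content imaging of βIII-tubulin/Alexa Fluor-488-labelled neurons, referenced to DMSO controls.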

[10] = CCTE_Mundy_HCI_hN2_NOG_NeuronCount: CCTE's Neurite Outgrowth Assay in human hN2 cells for Neuron Count, Mundy Lab (AID 2284221; active = hit-call score of the fitted dose curve at least 0.9, where 1 is the maximum)
How it was run: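 Read-out is the number of betaIII-tubulin-positive neurons imaged by automated high-content analysis, with DMSO as negative control.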

[11] = CCTE_Mundy_HCI_Cortical_Synap_Neur_Matur_NeuriteCount: CCTE's Synaptogenesis and Neurite Maturation Assay in rat cortical cells for Neurite Count, Mundy Lab (AID 2284222);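 also: exposure from day 7 to day 12 in vitro with readout at day 12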
How it was run: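 In this multiplexed morphology readout, rat primary cortical neurons are fixed at DIV 12 following dosing at DIV 7 and stained for MAP2, synaptophysin and nuclei. High-content image analysis yields neurite count.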

[12] = CCTE_Mundy_HCI_Cortical_Synap_Neur_Matur_CellBodySpotCount: CCTE's Synaptogenesis and Neurite Maturation Assay in rat cortical cells for Cell Body Spot Count, Mundy Lab (AID 2284223)
How it was run: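 Chemicals were applied to AraC-treated rat primary cortical cells at DIV 7 and measured at DIV 12. Fixed cells were labelled for MAP2, synaptophysin and nuclei, and high-content imaging gave cell body synaptophysin spot counts per neuron relative to DMSO.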

[13] = CCTE_Mundy_HCI_Cortical_NOG_BPCount: CCTE's Neurite Outgrowth Assay in rat cortical cells for Branch Point Count, Mundy Lab (AID 2284237)
How it was run: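 Measured 50.33 h after dosing, this morphology endpoint uses rat primary cortical cultures labelled for betaIII-tubulin. Branch points are quantified by high-content imaging, with DMSO as negative control and baseline.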

[14] = CCTE_Mundy_HCI_hNP1_Casp3_7: CCTE's Caspase-Glo 3/7 Assay in human neuroprogenitor cells for Apoptosis, Mundy Lab (AID 2284240)
How it was run: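 Luminescent caspase-3/7 readout, 26.5 h post-dose, in human neural progenitor cells from WA09 embryonic stem cells. Cells grew 40–44 h at 37 °C, 5% CO2 before chemical addition. Activity analysed as signal increase over DMSO baseline.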

[15] = CCTE_Mundy_HCI_hNP1_CellTiter: CCTE's Cell Titer-Glo 2 Assay in human neuroprogenitor cells for Viability, Mundy Lab (AID 2284241; active = hit-call score of the fitted dose curve at least 0.9, where 1 is the maximum)
How it was run: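 Viability read as luminescent ATP content (CellTiter-Glo, 30 min room temperature) twenty-four hours after dosing, relative to DMSO. Cells: WA09-derived hNP1 neuroprogenitors on poly-L-ornithine/laminin, plated 40 to 44 hours before chemical.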

[16] = CCTE_Mundy_HCI_Cortical_Synap_Neur_Matur_NeuronCount: CCTE's Synaptogenesis and Neurite Maturation Assay in rat cortical cells for Neuron Count, Mundy Lab (AID 2284242; active = hit-call score of the fitted dose curve at least 0.9, where 1 is the maximum)
How it was run: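 Rat primary cortical cells received AraC at DIV 5 to arrest glia, then were dosed with chemicals at DIV 7 through DIV 12. Fixed cells were stained for nuclei, MAP2 and synaptophysin, and neurons were counted by high-content imaging relative to DMSO.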

[17] = IUF_NPC2c_oligodendrocyte_migration_120hr: Leibniz Research Institute for Environmental Medicine (IUF) 120-hour Neural Progenitor Cell Migration Assay for Oligodendrocyte Migration (NPC2c) (AID 2284297);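 also: O4-positive oligodendrocyte migration distance divided by radial glia migration distance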
How it was run: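 Using fetal brain neural progenitor spheres differentiating in N2 medium at 37C, compounds were present for 120 h. Oligodendrocyte migration distance, normalized to radial glia migration, was measured from imaged O4 staining.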

[18] = IUF_NPC2a_radial_glia_migration_120hr: Leibniz Research Institute for Environmental Medicine (IUF) 120-hour Neural Progenitor Cell Migration Assay for Radial Glia Migration (NPC2a) (AID 2284298)
How it was run: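 Exposure of 0.3 mm primary hNPC spheres runs day 0 to 120 h with a half-volume medium change at day 3. Fixed cells get Hoechst staining; high-content analysis of nuclear positions yields radial glia migration distance per well, compared against DMSO controls.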

[19] = IUF_NPC2a_radial_glia_migration_72hr: Leibniz Research Institute for Environmental Medicine (IUF) 72-hour Neural Progenitor Cell Migration Assay for Radial Glia Migration (NPC2a) (AID 2284299)
How it was run: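 Human fetal cortex (GW 16-19) neural progenitor spheres, 0.3 mm, plated on poly-D-lysine/laminin in N2 differentiation medium with compound from day 0. Radial glia migration distance (um, sphere core edge to migration edge) measured manually in four directions on 72 h brightfield images; well mean used.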

[20] = IUF_NPC2b_neuronal_migration_120hr: Leibniz Research Institute for Environmental Medicine (IUF) 120-hour Neural Progenitor Cell Migration Assay for Neuron Migration (NPC2b) (AID 2284300)
How it was run: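 Fetal human NPC spheres migrate on PDL/laminin during 120 h compound treatment; neuronal migration distance, glia-normalized, scored versus DMSO control.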

[21] = IUF_NPC3_neuronal_differentiation_120hr: Leibniz Research Institute for Environmental Medicine (IUF) 120-hour Neuronal Differentiation Assay (NPC3) (AID 2284301)
How it was run: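 Human fetal (GW 16-19) neural progenitor spheres (0.3 mm) plated on poly-D-lysine/laminin in N2 differentiation medium, exposed 120 h at 37C with half-medium renewal day 3; 7 concentrations. TUBB3+ cells as % of Hoechst nuclei, CNN-identified; DMSO baseline.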

[22] = IUF_NPC4_neurite_length_120hr: Leibniz Research Institute for Environmental Medicine (IUF) 120-hour Neuronal Morphology Assay for Neurite Length (NPC4) (AID 2284302)
How it was run: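 Human fetal neural progenitor spheres (0.3 mm) plated on poly-D-lysine/laminin in N2 differentiation medium, exposed from day 0 for 120 h with half-medium refresh at day 3, 37C. Mean neurite length (um) of TUBB3-positive neurons from skeletonized immunostaining images; DMSO ≤0.1%.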

[23] = IUF_NPC5_oligodendrocyte_differentiation_120hr: Leibniz Research Institute for Environmental Medicine (IUF) 120-hour Oligodendrocyte Differentiation Assay (NPC5) (AID 2284304; active = hit-call score of the fitted dose curve at least 0.9, where 1 is the maximum;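 also: primary human fetal neural progenitor spheres plated to migrate and differentiate; share of O4-positive cells among Hoechst nuclei found by CNN image analysis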)
How it was run: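 After plating on poly-D-lysine/laminin, fetal-derived hNPC spheres differentiated for 120 h at 37C in compound-containing N2 medium, refreshed by half on day 3. O4 immunostaining over Hoechst nuclei in the migration zone gave oligodendrocyte percentage relative to DMSO.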

[24] = IUF_NPC2-5_cytotoxicity_72hr: Cytotoxicity Assessment at 72 hours in the Leibniz Research Institute for Environmental Medicine (IUF) Neural Progenitor Cell Migration and Differentiation Assay for Cytotoxicity (NPC2-5) (AID 2284306; active = hit-call score of the fitted dose curve at least 0.9, where 1 is the maximum;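 also: LDH release into supernatant measured by resorufin fluorescence marking membrane damage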)
How it was run: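 Human fetal primary neural progenitor spheres (0.3 mm) plated on poly-D-lysine/laminin in N2 differentiation medium, exposed from day 0 at 37C. LDH-dependent resazurin-to-resorufin fluorescence in supernatant at 72 h; 7 concentrations, DMSO at most 0.1%.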

[25] = IUF_NPC2-5_cytotoxicity_120hr: Cytotoxicity Assessment at 120 hours in the Leibniz Research Institute for Environmental Medicine (IUF) Neural Progenitor Cell Migration and Differentiation Assay (NPC2-5) (AID 2284307; active = hit-call score of the fitted dose curve at least 0.9, where 1 is the maximum)
How it was run: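 Membrane-integrity loss is quantified by LDH in supernatant after five days of exposure of migrating, differentiating human fetal NPC spheres; seven serially diluted concentrations are tested with DMSO kept at or below 0.1%.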

[26] = IUF_NPC2-5_cell_number_120hr: Cell Number Assessment at 120 hours in the Leibniz Research Institute for Environmental Medicine (IUF) Neural Progenitor Cell Migration and Differentiation Assay (NPC2-5) (AID 2284308);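 also: count of Hoechst-stained nuclei in migration zone around plated human neural progenitor spheres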
How it was run: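 Seven-point serial dilutions plus solvent control were applied to plated 0.3 mm hNPC spheres at differentiation start, with medium half-replaced at day 3. Nuclei positive for Hoechst in the migration zone were enumerated at 120 h.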

[27] = IUF_NPC2-5_viability_120hr: Viability Assessment at 120 hours in the Leibniz Research Institute for Environmental Medicine (IUF) Neural Progenitor Cell Migration and Differentiation Assay (NPC2-5) (AID 2284312)
How it was run: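 Human fetal neural progenitor spheres (0.3 mm) plated on poly-D-lysine/laminin in N2 differentiation medium, exposed 120 h with half-medium refresh at day 3. Viability by alamar blue resazurin fluorescence; 7 concentrations, DMSO max 0.1%.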

[28] = IUF_NPC1_cytotoxicity_72hr: Cytotoxicity Assessment at 72 hours in the Leibniz Research Institute for Environmental Medicine (IUF) Neural Progenitor Cell Proliferation Assay (NPC1) (AID 2284332; active = hit-call score of the fitted dose curve at least 0.9, where 1 is the maximum;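 also: rising LDH signal means more cytotoxicity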)
How it was run: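 Single human fetal cortex neural progenitor spheres (GW 16-19, 0.25-0.35 mm) in EGF/FGF proliferation medium were exposed to compound for 72 h at 37C without renewal. Medium LDH release was read as resorufin fluorescence and fitted as gain-of-signal.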

Measured: outcome

C[C@H](CS)C(=O)N1CCC[C@H]1C(=O)O
inactive: [1] | [2] | [3] | [4] | [5] | [6] | [7] | [8] | [9] | [10] | [11] | [12] | [13] | [14] | [15] | [16] | [17] | [18] | [19] | [20] | [21] | [22] | [23] | [24] | [25] | [26] | [27] | [28]
